# Source: PubChem BioAssay (NCATS)
# Results filed as inconclusive are left out. A call without a number means that no potency is given here. The source made the active and inactive calls. The call rests on the fitted dose curve; in most records, active means well fitted cell-killing curve with a large enough effect; inconclusive means small, poorly fitted or top-dose-only effect; inactive means flat fitted curve, though single readings scatter.
# Test: Cell Viability - Renal Proximal Tubule (AID 545); further: nearly all actives have a fitted effect of over 40% in size
# Conditions: renal proximal tubule cells viability, primary cells of rat origin; series mostly up to 91.7 µM
# Excerpt: NIH Chemical Genomics Center [NCGC]
# NIH Molecular Libraries Screening Centers Network [MLSCN]
# National Institutes of Environmental Health Sciences [NIEHS]
# National Toxicology Program [NTP]
# We have developed a 1536-well cell-based assay for quantitative high throughput screening (qHTS) against a number of cell lines to determine in vitro cytotoxicity of small molecules. This particular assay uses the renal proximal tubule cells which are derived from normal kidney cells freshly isolated from rat.
# NCGC Assay Protocol Summary:
# The CellTiter-Glo luminescent cell viability assay (Promega) is a homogeneous method to measure the number of viable cells in culture. The end point readout of this assay is based on quantitation of intracellular ATP, an indicator of metabolic activity, using the luciferase reaction. Luciferase catalyzes the oxidation of beetle Luciferin to oxyluciferin and light in the presence of ATP. The luminescent signal is proportional to amount of ATP present.
# Using the CellTiter-Glo luminescent cell viability assay, the amount of cellular ATP was measured in the renal proximal tubule cells with complete culture medium following compound treatment for 40 hours. The assay was performed in opaque white Kalypsys 1536-well plates. In the screen, tamoxifen and doxorubicin were used as positive controls. Library compounds were measured for their ability to cause acute toxicity in the cell line, as reflected by a decrease in intracellular ATP levels, in a concentration-dependent manner. […] AC50 values were determined from concentration-response data modeled with the standard Hill equation.
# qHTS protocol for CellTiter Glo renal proximal tubule cell assay
# [Step] [Parameter] [Value] [Description]
# 1. Reagent; 5 uL; 1000 renal proximal tubule cells/well
# 2. Time; 5 hr; 37 °C incubation
# 4. Controls; 23 nL; Tamoxifen 0.34 uM to 100 uM & Doxorubicin 0.02 nM to 100 uM
# 5. Time; 40 hr; 37 °C incubation
# 6. Reagent; 5 uL; CellTiter Glo reagent
# 7. Time; 20 min; Room Temperature
# 8. Detection; Luminescence; Viewlux plate reader
# Keywords: cell viability, cytotoxicity, renal proximal tubule cells, luminescence, NTPHTS, NTPHTS_NCGC, NIEHS, EPA, DSSTox, MLSMR, MLSCN, NIH Roadmap, qHTS, NCGC
# Potency means the concentration at half of the fitted maximal effect.
row,SMILES,Potency
1,Cc1ccc2ncccc2c1,inactive
2,CN(C)c1cccc(O)c1,inactive
3,Nc1ccc(Cl)cc1[N+](=O)[O-],inactive
4,O=C(O)/C=C/C(=O)O,inactive
5,Cc1c(N)cccc1[N+](=O)[O-],inactive
6,C/C(C=O)=C/c1ccccc1,inactive
7,Cc1ccc2ccccc2c1[N+](=O)[O-],inactive
8,NS(=O)(=O)O,inactive
9,C=Cc1ccccn1,inactive
10,Cc1ccc2oc(=O)ccc2c1,inactive
11,Cc1cccc2ccccc12,inactive
12,CC1=C(/C=C/C(C)=C/C=C/C(C)=C\C=O)C(C)(C)CCC1,12.6 µM (active)
13,Clc1cc(Cl)cc(Cl)c1,inactive
14,Nc1nc2ccccc2[nH]1,inactive
15,CCOc1cc(OCC)c(C(C)=O)cc1OCC,inactive
16,CCOC(=O)C(C)C(C)=O (stereo not given),inactive
17,Cc1nc2ccc(Cl)cc2[nH]1,inactive
18,c1ccc2n[nH]nc2c1,inactive
19,CC(=O)OCCC(C)C,inactive
20,CC(C)C=O,inactive

row,SMILES,Potency
1,Cc1ccc(Br)cc1,inactive
2,CCCC=O,inactive
3,Cc1cccc(Br)c1,inactive
4,Cc1c(N)cccc1N,inactive
5,Fc1ccccc1,inactive
6,N#Cc1ccccc1,inactive
7,CCCCCCCCC/C=C/CC1CC(=O)OC1=O (stereo not given),inactive
8,C/C=C1\CC2C=CC1C2 (stereo not given),inactive
9,CCCCCCC(=O)O,inactive
10,CCCCCCCCCCCCC1CO1 (stereo not given),inactive
11,NC(=O)c1cccc([N+](=O)[O-])c1,inactive
12,BrC(Br)C(Br)Br,inactive
13,O=[N+]([O-])c1ccc(NCCO)c(OCCO)c1,inactive
14,O=Cc1ccccc1Cl,inactive
15,Cc1ccc(Cl)cc1N,inactive
16,Cc1cscn1,inactive
17,CN(C)CCCCl,inactive
18,Nc1c(Cl)cc(Cl)cc1Cl,inactive
19,NC(=O)NC(N)=O,inactive
20,CC(C=O)Cc1ccc(C(C)(C)C)cc1 (stereo not given),inactive
